From PubChem BioAssay AID588342 (National Center for Advancing Translational Sciences (NCATS), 2011)
Among all 360,000 compounds or so, about 25,000 (6.9%) were called active. Inconclusive results (about 9%) are left out. The call rests on the fitted dose curve; in most records, active means well fitted inhibition curve with a large enough effect; inconclusive means small, poorly fitted or top-dose-only effect; inactive means flat fitted curve, though single readings scatter. For the sample, actives were picked, then their nearest neighbours and some compounds at random.

These compounds were tested against Luciferin 4-monooxygenase (Photinus pyralis) (UniProt P08659) (assay: qHTS profiling assay for firefly luciferase inhibitor/activator using purifed enzyme and Km concentrations of substrates (counterscreen for miR-21 project)). Details: purified FLuc, luminescence inhibition; series mostly up to 57.5 µM; activity change, negative = inhibition: at the top concentration.
Sequence of Luciferin 4-monooxygenase (Photinus pyralis) (P08659 whole entry, looked up): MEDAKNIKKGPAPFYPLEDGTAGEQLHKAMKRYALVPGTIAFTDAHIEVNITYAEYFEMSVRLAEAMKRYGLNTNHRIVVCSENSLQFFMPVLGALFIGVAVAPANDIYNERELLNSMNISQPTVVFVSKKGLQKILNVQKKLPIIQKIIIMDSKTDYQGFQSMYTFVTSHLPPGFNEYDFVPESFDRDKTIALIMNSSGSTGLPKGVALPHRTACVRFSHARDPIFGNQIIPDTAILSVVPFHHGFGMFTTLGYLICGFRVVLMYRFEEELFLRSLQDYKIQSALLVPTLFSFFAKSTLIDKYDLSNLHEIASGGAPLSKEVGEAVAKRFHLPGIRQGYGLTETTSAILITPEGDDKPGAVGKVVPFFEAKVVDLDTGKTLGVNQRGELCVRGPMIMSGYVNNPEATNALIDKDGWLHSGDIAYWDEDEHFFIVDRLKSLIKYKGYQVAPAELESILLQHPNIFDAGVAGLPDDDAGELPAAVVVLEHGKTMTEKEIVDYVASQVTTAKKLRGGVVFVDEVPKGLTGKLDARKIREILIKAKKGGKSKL
Outline: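 Biochemical qHTS of compounds, final roughly 60 µM downward over six points, against 10 nM purified firefly luciferase using Km concentrations of substrates (10 uM D-luciferin, 10 uM ATP) in Tris acetate pH 7.5 buffer; luminescence output.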
Further: nearly all actives have a fitted effect of over 55% in size.
Potency means the concentration at half of the fitted maximal effect.
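Wherever activity change, negative = inhibition is given: plate controls were vehicle for no effect and reference inhibitor for full effect.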

Structure (SMILES)	activity change, negative = inhibition	Potency
COc1cc(C(CC(=O)NCCC(C)C)N2Cc3ccccc3C2=O)cc(OC)c1OC (stereo unspecified)	-0.101% (inactive)	–
C=CCNc1ncnc2ccc(Br)cc12	-1.56% (inactive)	–
O=C(NNS(=O)(=O)c1ccc(F)cc1)c1cnccn1	0.8% (inactive)	–
Cc1nn(C(C)C(=O)Nc2ccc(C(C)C)cc2)c(=O)c2c1sc1ccccc12 (stereo unspecified)	-10.5% (inactive)	–
COC(=O)c1ccc(OC)c(Cn2c(=O)n(Cc3ccccc3)c(=O)c3c2c2cc(OC)ccc2n3C)c1	-0.797% (inactive)	–
CC(C)Cn1cnc2c1c(=O)n(CC(O)c1ccccc1)c(=O)n2CC(C)C (stereo unspecified)	1.94% (inactive)	–
O=C(Nc1ccc(S(=O)(=O)N2CCC(c3nc4ccccc4s3)CC2)cc1)c1ccccc1F	3.7% (inactive)	–
CCCNC(=O)C(CC)n1nc(CC)n2c(cc3oc(C)cc32)c1=O (stereo unspecified)	-5.44% (inactive)	–
CCc1nn(CC(=O)N2CCN(c3cccc(C(F)(F)F)c3)CC2)c(=O)c2cc3occc3n12	-1.64% (inactive)	–
Cc1ccc(Oc2nc(-c3ccccn3)nc3ccccc23)cc1	-19.9% (inactive)	–
COc1ccc(CCNC(=O)c2ccc3c(c2)sc2nc(-c4ccc(C)cc4)cn23)cc1OC	-0.481% (inactive)	–
COc1ccc(C2C(C(C)=O)=C(O)C(=O)N2c2nccs2)cc1 (stereo unspecified)	1.02% (inactive)	–
O=C(NC1CCCC1)c1cc(-c2ccccc2)on1	–	5.36 µM (active)
CC(NC(=O)c1cc(Sc2ccc(F)cc2F)nc2ccccc12)c1ccccc1 (stereo unspecified)	4.18% (inactive)	–
O=C(c1ccc2ccccc2n1)N1CCN(c2ccccc2Cl)CC1	–	16.9 µM (active)
CCOc1ccc(CCNC(=O)CN(c2ccc(C)cc2)S(=O)(=O)N(C)C)cc1OCC	4.44% (inactive)	–
CC(=O)NC(=S)Nc1ccc(NC(=O)c2cccnc2)cc1	-0.139% (inactive)	–
Cc1ccc(S(=O)(=O)N2CCOCC2)cc1NC(=O)CSc1nnc(N)s1	2.58% (inactive)	–
COc1ccc2oc(=O)c(C(=O)N3CCCc4ccccc43)cc2c1	3.4% (inactive)	–
O=S(=O)(c1ccc(Br)cc1)c1nnn2c1nc(NC1CCCCCC1)c1sccc12	-3.5% (inactive)	–
CCN(CC)CCn1c2c(c(SCC(=O)Nc3nc4ccccc4s3)nc1=O)CCCC2	-1.18% (inactive)	–
CCC(C)Nc1oc(-c2ccc(COc3ccc(Cl)cc3)o2)nc1C#N (stereo unspecified)	0.311% (inactive)	–

Structure (SMILES)	activity change, negative = inhibition	Potency
CC(=O)c1ccc(NC(=O)c2ccc3c(Cl)c4c(nc3c2)CCCC4)cc1	3.57% (inactive)	–
COc1cc(NC(=O)CSc2nc3nc(C)c(Cc4ccc(C)cc4)c(C)n3n2)cc(OC)c1OC	-10.1% (inactive)	–
Cc1cc2c(c(=O)n1Cc1ccccc1)C1O[C@](CCCCN3C(=O)c4ccccc4C3=O)(Cc3ccccc31)O2	4.34% [at 11.5 µM] (inactive)	–
Cc1onc(-c2ccccc2)c1C(=O)N1CCN(S(=O)(=O)c2ccccc2C(F)(F)F)CC1	3.66% (inactive)	–
COc1cc(C)c(C)cc1S(=O)(=O)N1CCCc2ccccc21	5.54% (inactive)	–
COC(=O)c1sccc1NC(=O)COc1ccc(Cl)cc1	-15.4% (inactive)	–
Cc1cc(/C=C2/SC(=O)N(CC(=O)N3CCCC3)C2=O)ccc1N1CCOCC1	–	16.9 µM (active)
Cn1c(Nc2cccc(Cl)c2)nc2ccccc21	–	26.9 µM (active)
Cn1c(=O)c(C(=O)Nc2ncccn2)c(O)c2ccccc21	–	21.3 µM (active)
O=C(Cn1ncn2nc(-c3cccs3)cc2c1=O)NCc1cccc(Br)c1	-13.8% (inactive)	–
Cc1ccc(CN2CCCOCCS2(=O)=O)cc1	-0.0995% (inactive)	–
CCc1ccccc1NC(=O)c1cnn(-c2ccc(F)cc2)c1C1CCNCC1	-0.346% (inactive)	–
O=C1/C(=C/c2ccc(F)cc2)SC(=S)N1NS(=O)(=O)c1ccccc1	-13.4% (inactive)	–
Cc1ccc(/C=N/NC(=O)c2sccc2OCc2ccc(F)cc2)cc1	–	1.35 µM (active)
Cc1ccc(CN2CCc3nc(N4CCN(C)CC4)ncc3C2)cc1	-1.97% (inactive)	–
O=c1[nH]c(CN2CCOCC2)nc2cc(Cl)ccc12	2.21% (inactive)	–
COc1ccc(C(=O)/C=C/Nc2ccccn2)cc1	–	0.107 µM (active)
O=C(OC1CCOC1=O)c1ccc(-c2nc3ccccc3s2)s1 (stereo unspecified)	–	0.19 µM (active)
COC(=O)COc1ccc2c(c1C)O/C(=C\c1ccco1)C2=O	–	2.13 µM (active)
Cn1ncc(Br)c1C(=O)NCc1cccs1	-1.21% (inactive)	–
CC(C)(C)NC(=O)CSC(=Nc1ccccc1F)NC#N	-9.66% (inactive)	–
Cc1cc(C)cc(NC(=O)CSc2nc3nccnc3c(=O)n2CCc2c[nH]c3ccccc23)c1	-6.41% (inactive)	–

Structure (SMILES)	activity change, negative = inhibition	Potency
Cc1ccc2cc(/C=N/Nc3ccc(C(=O)O)cc3)c(Cl)nc2c1	–	0.151 µM (active)
O=c1[nH]n(-c2ccc([N+](=O)[O-])cc2)c(=O)c2ccccc12	-4.92% (inactive)	–
OC1CCCN(c2ncnc3c2nnn3Cc2c(F)cccc2Cl)C1 (stereo unspecified)	-13.1% (inactive)	–
CCOc1ccc(OCC)c(NC(=O)c2cc(C)nc3c2c(C)nn3-c2cccc(Cl)c2C)c1	0.474% (inactive)	–
Cc1cc(C)cc(NC(=O)CSc2oc(-c3ccccc3)nc2S(=O)(=O)c2ccc(Cl)cc2)c1	-3.79% (inactive)	–
CN1CCN(/N=C2/C(=O)Nc3ccc([N+](=O)[O-])cc32)CC1	3.69% (inactive)	–
Cc1ccc(Cl)cc1N1CCN(S(=O)(=O)c2cc3[nH]c(=O)c(=O)[nH]c3cc2C)CC1	-6.22% (inactive)	–
CCC(=O)NC(=S)Nc1ccc(NC(=O)c2ccco2)c(Cl)c1	-5.91% (inactive)	–
CCOc1ccc(-c2cc3c(=O)n(CC(=O)NCc4ccc(OC)cc4)ccn3n2)cc1	-25.5% (inactive)	–
Cc1ccc(-c2nnc(Nc3ccc(OCC(N)=O)cc3)c3ccccc23)cc1S(=O)(=O)NCC1CCCO1 (stereo unspecified)	-26.1% (inactive)	–
CCOC(=O)C1CCCN(C(=O)c2ccc(C)c(S(=O)(=O)N3CCCCC3)c2)C1 (stereo unspecified)	-3.18% (inactive)	–
Cc1ccc(/C=N/NC(=O)Cn2nc(C)c(Br)c2C)o1	3.49% (inactive)	–
COc1ccc(-c2onc(C)c2C)cc1S(=O)(=O)NCc1cccs1	2.14% (inactive)	–
CCc1ccc(-n2nnc(-c3nc(-c4ccccc4)no3)c2C)cc1	–	2.13 µM (active)
O=C(Nc1ccccc1)O/N=C1\CCCCC1c1ccc([N+](=O)[O-])cc1[N+](=O)[O-] (stereo unspecified)	4.78% (inactive)	–
Cc1ccc(S(=O)(=O)NCc2nc3nc(C)cc(C)n3n2)cc1	0.546% (inactive)	–
CCC1CCCCN1Cc1c(O)ccc2c(=O)c(Oc3ccccc3Cl)c(C(F)(F)F)oc12 (stereo unspecified)	1.49% (inactive)	–
COc1ccccc1CCNC(=O)c1cccn1-c1nnc(N2CCCCC2)s1	-13.9% (inactive)	–
C=CCn1c(SCc2c(C(=O)OC)sc(N)c2C(=O)OC)nnc1-c1ccc(Cl)cc1	0.526% (inactive)	–
O=C(COC(=O)c1ccccc1SCC(=O)NC1CCCCC1)NC1CCCCC1	4.43% (inactive)	–
CCOC(=O)CCCNC(=O)COC(=O)/C=C/c1ccc2c(c1)OCO2	-6.33% (inactive)	–
COc1ccc([N+](=O)[O-])cc1NC(=O)CCc1ccccc1	-4.23% (inactive)	–
